Consider 85 molecules from PubChem BioAssay AID1851 (National Center for Advancing Translational Sciences (NCATS), 2009).

Out of some 16,000 compounds screened, about 4,000 (25%) were called active. Roughly 26% stayed inconclusive and do not appear here. The call rests on the fitted dose curve; in most records, active means well fitted curve in the direction sought with a large enough effect; inconclusive means small, poorly fitted or top-dose-only effect, or effect the other way; inactive means no such curve, though single readings can be large or run the other way. Not all results are given here. Square brackets hold non-standard residues; d marks the D form. Peptide text beside a SMILES is read from it.
On the % scale 0 is the no-effect control and ±100 the full control effect.

In the assay the target is Cytochrome P450 2C9 (Homo sapiens) (UniProt P11712). The assay can be described thus: Cytochrome panel assay with activity outcomes. Conditions: recombinant CYP, pro-luciferin dealkylation, luminescence, p450-cyp2c9; series mostly up to 57.1 µM.
Sequence of Cytochrome P450 2C9 (Homo sapiens) (P11712 whole entry, looked up): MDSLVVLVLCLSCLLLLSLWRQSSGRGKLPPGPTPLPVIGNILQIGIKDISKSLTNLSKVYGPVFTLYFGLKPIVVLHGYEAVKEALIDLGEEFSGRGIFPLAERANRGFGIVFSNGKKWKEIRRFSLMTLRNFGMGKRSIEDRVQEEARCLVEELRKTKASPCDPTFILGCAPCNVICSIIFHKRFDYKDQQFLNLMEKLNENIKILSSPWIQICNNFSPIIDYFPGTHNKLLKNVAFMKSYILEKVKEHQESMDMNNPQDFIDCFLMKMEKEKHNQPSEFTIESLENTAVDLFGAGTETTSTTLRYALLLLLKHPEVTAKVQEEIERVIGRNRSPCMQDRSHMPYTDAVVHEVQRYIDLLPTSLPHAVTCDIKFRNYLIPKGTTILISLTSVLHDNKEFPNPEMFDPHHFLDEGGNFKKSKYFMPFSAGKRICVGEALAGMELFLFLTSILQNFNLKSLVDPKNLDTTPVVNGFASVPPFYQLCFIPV
Take `CO[C@@H]1COC(=O)[C@H](C)NC(=O)[C@@H](C)COC(=O)CCC[C@H]1C`: the activity, negative = inhibition was 10.9% [at 11.4 µM] (inactive).
On to `CC1=NN(c2ccccc2)C(=O)C1`, for which the AC50 entry was “inactive”.
For `CCNc1nc(Sc2ccc(C)cc2)cc(C(F)(F)F)n1`, the concentration at half-maximal activity (AC50) was 25.1 µM (active).
Still for that read-out and setting: under `CC(C)n1nnnc1SCC(=O)NCCc1ccccc1` stands 15.8 µM (active).
With `CCN(CC)CCC[C@H](C)Nc1c2ccc(Cl)cc2nc2ccc(OC)cc12`, the AC50 entry was “inactive”.
For the molecule `CNC(=O)C(=O)NCCc1ccc(Cl)cc1`, the AC50 result was “inactive”.
On the same count and under the same terms, under `CN(C)c1nc(NCc2ccccc2)nc(N/N=C/c2ccc(Cl)cc2Cl)n1` stands “inactive”.
As for `CO[C@H]1COC(=O)[C@H](C)NC(=O)C/C=C\[C@@H](C)[C@@H](NS(=O)(=O)c2ccc(C)cc2)COC(=O)[C@H](OCc2ccccc2)/C=C\[C@@H]1C`, the activity, negative = inhibition was -22.3% [at 11.4 µM] (inactive).
Regarding `O=C(CNCCO)N1CCc2ccccc21`, the AC50 result was “inactive”.
`CC(C)NC[C@H](O)c1cc(O)cc(O)c1`: the AC50 entry was “inactive”.
Regarding `Cc1ccccc1-c1nc(N2CCNCC2)c2ccccc2n1`, the activity, negative = inhibition is 0.671% [at 2.29 µM] (inactive).
`COC(=O)N1CCC2(CC1)CCN(c1ncccn1)CC2`: the AC50 result was “inactive”.
In the case of `CN(C)c1ncnc2ccc(-c3ccoc3)cc12`, the activity, negative = inhibition was -6.22% [at 2.29 µM] (inactive).
Regarding `O=C(N/N=C\c1cn(-c2ccccc2)nc1-c1ccccc1)c1ccc2c(c1)OCO2`, the AC50 was 3.98 µM (active).
Turning to `CC(=O)Nc1sc2c(c1C(N)=O)CCCC2`, the AC50 result was “inactive”.
Turning to `O=S(=O)(O)[C@@H](c1ccccc1)[C@@H](O)c1ccccc1`, the activity, negative = inhibition is 3.25% [at 11.4 µM] (inactive).
For the molecule `CC(C)=NNc1ncnc2nc[nH]c12`, the activity, negative = inhibition is -11.9% [at 11.4 µM] (inactive).
Consider `Oc1ccccc1C1Nc2cccc3cccc(c23)N1`, for which the AC50 was 8.91 µM (active).
Still for that read-out and setting: under `CCCC(=O)Nc1nc(-c2ccc3c(c2)CCN3S(C)(=O)=O)cs1` stands “inactive”.
For `Cc1ccc2c(c1)N(CCC(=O)NCc1cccnc1)C(=O)CO2`, the AC50 was 14.1 µM (active).
As to `COc1cc(CNC(=O)CCCC/C=C\C(C)C)ccc1O`, the AC50 is 2 µM (active).
For `COc1ccccc1CN1CC2(CCN(C(=O)c3ccncc3)CC2)C1`, the AC50 result is “inactive”.
As for `Cc1ccccc1-c1cncnc1NC1CCNCC1`, the activity, negative = inhibition is 1.54% [at 2.29 µM] (inactive).
Take `O=c1c(-c2ccc(O)cc2)coc2cc(O)ccc12`: the AC50 is 6.31 µM (active).
Consider `CCN(CC)C(=O)COc1ccc(S(=O)(=O)N2CCOCC2)cc1`, for which the AC50 entry is “inactive”.
For the molecule `Nc1ccn([C@@H]2O[C@H](COC(=O)C34CC5CC(CC(C5)C3)C4)[C@@H](O)[C@@H]2O)c(=O)n1`, the activity, negative = inhibition was -0.936% [at 11.4 µM] (inactive).
As for `CS(=O)(=O)Nc1cccc(-c2cncnc2NCc2cccs2)c1`, the AC50 is 0.126 µM (active).
Still for that read-out and setting: the result for `CSCC[C@H](C=O)NC(=O)[C@H](CC(C)C)NC(=O)[C@H](CC(C)C)NC(C)=O` (Ac-Leu-Leu-[dM]-aldehyde) reads “inactive”.
For the molecule `O=C(O)CCCSc1nc2ccccc2s1`, the activity, negative = inhibition was -7.61% [at 11.4 µM] (inactive).
Regarding `COC(=O)N1CCC[C@@]2(CCN(c3ncccn3)C2)C1`, the AC50 result is “inactive”.
For the molecule `COc1cccc(-c2ccc3ncnc(NC4CC4)c3c2)c1`, the activity, negative = inhibition is -17.4% [at 2.29 µM] (inactive).
In the case of `Cc1ccc(CSc2nnc3c(n2)OC2(Nc4ccccc4-3)C(=O)Nc3ccc(F)cc32)cc1` (stereo not given), the concentration at half-maximal activity (AC50) was 8.91 µM (active).
As to `c1ccc(CNc2ccnc(-c3ccoc3)n2)cc1`, the activity, negative = inhibition is -18.3% [at 2.29 µM] (inactive).
Turning to `O=C(CCN1CCN(c2ccccc2F)CC1)Nc1ccccc1F`, the AC50 is 3.98 µM (active).
Still for that read-out and setting: the result for `CCn1c(SCC(=O)Nc2sc3c(c2C(N)=O)CCC(C)C3)nnc1-c1ccco1` (stereo not given) reads 3.16 µM (active); that for `O=C(CSc1nnnn1-c1ccccc1)NCc1cccs1`, “inactive”.
As to `COc1cccc(NC(=O)COC(=O)c2nc3nccc(C)n3n2)c1`, the AC50 entry is “inactive”.
With `CN(C)c1ncnc2ccc(-c3ccccc3C(F)(F)F)cc12`, the activity, negative = inhibition is -18.7% [at 2.29 µM] (inactive).
As to `C=C1C=C(Br)C2(OCCCO2)[C@H]2OC12` (stereo not given in full), the activity, negative = inhibition was 13.6% [at 11.4 µM] (inactive).
For the molecule `N#CCCn1c(=O)c(CCc2ccccc2)nc2cnc(Oc3cccc(Cl)c3)nc21`, the AC50 was 3.16 µM (active).
In the case of `CN(C)CCO[C@@H](c1ccc(Cl)cc1)c1ccccn1`, the AC50 result was “inactive”.
Take `CN[C@]1(C)[C@@H]2CC[C@@H](C2)C1(C)C`: the AC50 entry is “inactive”.
For `CCSc1nnc(NC(=O)CSc2nc3c(cc2C#N)CCCC3)s1`, the AC50 is 2.51 µM (active).
With `CCn1c(SCC(=O)Nc2ccccc2C(=O)OC)nnc1-c1ccc(N)cc1`, the AC50 was 22.4 µM (active).
Take `Cc1ccc(C)c(N(CC(=O)NC2CCCC2)C(=O)c2cc3cc4cccc(C)c4nc3s2)c1`: the AC50 was 0.447 µM (active).
Consider `Nc1nc2ncc(CNc3ccc(C(=O)N[C@@H](CCC(=O)O)C(=O)O)cc3)nc2c(=O)[nH]1`, for which the AC50 entry was “inactive”.
As for `O=C(O)CC[C@@H](C(=O)O)N1C(=O)c2ccccc2C1=O`, the AC50 entry is “inactive”.
As for `Cc1cc(C(=O)C(=O)NC(C)C)c(C)n1-c1ccc([N+](=O)[O-])cc1`, the AC50 entry was “inactive”.
Consider `Cc1sc2nc(SCC(=O)C(C)(C)C)n(Cc3ccco3)c(=O)c2c1C`, for which the AC50 was 1.58 µM (active).
For `COc1ccc2c(c1)Cc1sc(NC(=O)c3ccco3)nc1-2`, the AC50 was 10 µM (active).
`O=C(C(NS(=O)(=O)c1cccs1)c1ccccc1)N1CCN(c2ccccc2)CC1` (stereo not given): the concentration at half-maximal activity (AC50) was 8.91 µM (active).
As for `Cn1c(N)c(N=Nc2ccc(S(N)(=O)=O)cc2)c(=O)n(C)c1=O`, the activity, negative = inhibition was 5.29% [at 11.4 µM] (inactive).
As for `COc1ccccc1C(=O)O/N=C1/CCCc2c1ccc(OC)c2[N+](=O)[O-]`, the concentration at half-maximal activity (AC50) was 12.6 µM (active).
Consider `O=C(NCCCN1CCOCC1)c1cc(C(=O)C2CC2)c[nH]1`, for which the AC50 entry is “inactive”.
With `COC(=O)C1=C(NC(=O)c2cccc(OC)c2)CCS1`, the AC50 is 11.2 µM (active).
Same read-out and setting: under `COCC(=O)Nc1c(I)c(C(=O)NC[C@@H](O)CO)c(I)c(C(=O)N(C)C[C@@H](O)CO)c1I` stands “inactive”; under `O=c1[nH]c(SCc2c(Cl)c(Cl)c(Cl)c(Cl)c2Cl)nc(=S)[nH]1`, 1.26 µM (active); under `Cc1ccc(C(c2ccc(C)o2)c2cccc([N+](=O)[O-])c2O)o1`, 1.26 µM (active).
Consider `Cc1cccc2c1OCC/C2=N\NC(=O)COc1ccccc1`, for which the AC50 is 15.8 µM (active).
With `COc1cccc(-n2ccnc2SCC(=O)Nc2nccs2)c1`, the AC50 is 11.2 µM (active).
Turning to `COc1cccc(/C=N/NC(=O)c2cccc([N+](=O)[O-])c2)c1OS(=O)(=O)c1ccc(C)cc1`, the half-maximal activity concentration (AC50) is 3.55 µM (active).
`COc1ccc([N+](=O)[O-])cc1N(CC(O)CN(CC(C)C)CC(C)C)S(=O)(=O)c1ccccc1` (stereo not given): the AC50 was 12.6 µM (active).
`CC(C)Cn1c(C(C)C)nc([N+](=O)[O-])c1S(=O)(=O)c1ccc(F)cc1`: the AC50 result is “inactive”.
For the molecule `CC(/C=N/NC(=O)Cc1cccs1)=C\c1ccco1`, the AC50 was 7.94 µM (active).
In the case of `COc1cc(NC(=O)c2cc(Cl)ccc2Cl)ccc1-c1cc2ccccc2oc1=O`, the half-maximal activity concentration (AC50) is 4.47 µM (active).
Turning to `Cc1c(C(=O)Nc2nccs2)sc2nc(-c3cccs3)cc(C(F)(F)F)c12`, the AC50 was 3.16 µM (active).
Still for that read-out and setting: under `O=C(OCC(=O)c1cccs1)c1cccc(C(=O)OCC(=O)c2cccs2)n1` stands 8.91 µM (active); under `COCC(=O)N/N=C/c1ccc(Sc2nc3ccccc3s2)o1`, “inactive”.
As to `CCN=C(Nc1ccc(Cl)cc1)c1cccnc1`, the AC50 result was “inactive”.
Take `COc1ccc(NC(=O)COc2ccc(CNCCCN3CCOCC3)cc2OC)cc1`: the AC50 result was “inactive”.
On the same count and under the same terms, the result for `COc1ccc(CCN(C)CCc2ccc(OC)c(OC)c2)cc1OC` reads “inactive”; that for `NC(N)=NC(N)=Nc1cccc(Cl)c1`, “inactive”; that for `COC(=O)[C@@]1(Cc2ccc(F)cc2)[C@H]2c3cc(C(=O)N4CCCC4)n(Cc4ccccn4)c3C[C@H]2CN1C(=O)c1ccccc1`, 2 µM (active).
Regarding `Cc1ccc(C)c(NC(=O)NCc2ccc(Cl)cc2)c1`, the activity, negative = inhibition is -2.65% [at 11.4 µM] (inactive).
Same read-out and setting: under `O=C(O)CCC(O)=C1S(=O)(=O)OCCOS1(=O)=O` stands 8.09% [at 11.4 µM] (inactive).
Turning to `COc1ccccc1NC(=O)C1=C(C)Nc2nc(-c3ccc(N(C)C)cc3)nn2C1c1ccncc1` (stereo not given), the AC50 was 8.91 µM (active).
Take `Cc1ccc(-n2nnnc2-c2cnc3ccc(Cl)cc3c2-c2ccccc2)cc1`: the AC50 is 8.91 µM (active).
On the same count and under the same terms, under `CC(=O)C[C@H](c1ccc([N+](=O)[O-])cc1)c1c(O)c2ccccc2oc1=O` stands 0.631 µM (active).
With `Cn1c(C(=O)O)c(CC(=O)NCc2cccnc2)c2ccccc21`, the half-maximal activity concentration (AC50) was 3.55 µM (active).
On to `Nc1nc(SCc2ccccc2Cl)cc(C(=O)O)n1`, for which the activity, negative = inhibition is 0.0938% [at 11.4 µM] (inactive).
With `C[N+]1(CCCC[N+]2(C)CCCCCCC2)CCCCCCC1`, the activity, negative = inhibition is -4.37% [at 11.4 µM] (inactive).
On to `CCNc1ncc2nc(-c3cn(C)c4ccccc34)c(=O)n(CCC#N)c2n1`, for which the AC50 result is “inactive”.
Consider `CN1CCN(C(=O)c2ccc(-n3cccc3)cc2)CC1`, for which the AC50 result was “inactive”.
The same measure, in the same setting: the result for `Cn1cc(-c2nc3cnc(N4CCNCC4)nc3n(-c3ccccc3)c2=O)c2ccccc21` reads “inactive”; that for `CC(C)n1cc(/C=C2/SC(=O)N(CC(=O)Nc3ccc4c(c3)OCO4)C2=O)c2ccccc21`, 3.98 µM (active).

For orientation: AC50 means the concentration at which the activity in the assay is half-maximal.
